From PubChem
Most compounds without a hit are left out; they make up all but 4% or so of the library.
Jurkat NFkB inh – inhibitors of induced NF-kB luciferase reporter, primary screen, TCR NF-kB activation inhibitor project, cell-based, luminescence, uHTS | inhibition, % at 4 µM | 330,000 compounds, 0.53% hits | Jurkat, PMA/ionomycin-induced NF-kB luciferase reporter; in the data active = inhibition above about 50%
Gli-Sufu antag – Gli-Sufu pathway antagonists, primary screen, luciferase luminescence, Sufu-KO-LIGHT cells, uHTS; inhibition, % at 5 µM; 340,000 compounds, 0.74% hits; Sufu-KO-LIGHT fibroblasts, Gli luciferase reporter luminescence;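 active = inhibition above about 55%, limit read from the data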
697 NFkB inh – inhibitors of PMA/ionomycin-induced NF-kB reporter, 697 cells, primary screen, B-cell NF-kB inhibitor project, cell-based, luminescence, uHTS; 697 B-cell NF-kB luciferase reporter, 16 h; inhibition, % at 4 µM; 330,000 compounds, 0.33% hits; in the data active = inhibition above about 35%
Beta apoptosis – inhibitors of cytokine-induced beta cell apoptosis, primary screen, luminescence; INS-1E cytokine-induced death, ATP luminescence, 48 h; percent of positive-control rescue, neutral wells zero; protection from apoptosis, % (no concentration beside the values); 300,000 compounds, 0.8% hits;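 active = Every replicate reaches about 75%, or at least half do and their mean reaches it too, limit read from the data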;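 note: higher means more ATP so stronger rescue from cytokine killing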
Mdm2-MdmX inh – inhibitors of human Mdm2-MdmX association, primary screen, cell-based, luminescence, split luciferase, SaOS-2, uHTS; Protein Mdm4 (Homo sapiens) + E3 ubiquitin-protein ligase Mdm2 (Homo sapiens), …; SaOS-2 split-luciferase Mdm2/MdmX complementation; inhibition, % at 8 µM; 330,000 compounds, 3% hits; AID 485346, 2010;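 active = inhibition of at least 50% at 8 µM in the primary screen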
Target sequence (O15151 whole entry, looked up): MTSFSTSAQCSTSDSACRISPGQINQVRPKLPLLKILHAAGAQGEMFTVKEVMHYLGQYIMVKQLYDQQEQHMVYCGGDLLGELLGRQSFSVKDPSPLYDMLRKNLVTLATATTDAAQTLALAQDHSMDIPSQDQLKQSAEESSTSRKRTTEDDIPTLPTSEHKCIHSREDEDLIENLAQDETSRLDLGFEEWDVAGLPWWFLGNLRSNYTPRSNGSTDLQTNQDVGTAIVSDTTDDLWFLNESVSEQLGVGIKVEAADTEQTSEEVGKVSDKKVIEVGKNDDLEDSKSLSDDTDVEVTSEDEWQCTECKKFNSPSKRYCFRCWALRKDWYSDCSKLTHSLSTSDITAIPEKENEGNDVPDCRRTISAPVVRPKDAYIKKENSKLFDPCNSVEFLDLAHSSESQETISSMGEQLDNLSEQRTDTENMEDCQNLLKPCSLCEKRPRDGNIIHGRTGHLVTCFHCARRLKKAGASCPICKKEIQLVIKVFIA
Target sequence (Q00987 whole entry, looked up): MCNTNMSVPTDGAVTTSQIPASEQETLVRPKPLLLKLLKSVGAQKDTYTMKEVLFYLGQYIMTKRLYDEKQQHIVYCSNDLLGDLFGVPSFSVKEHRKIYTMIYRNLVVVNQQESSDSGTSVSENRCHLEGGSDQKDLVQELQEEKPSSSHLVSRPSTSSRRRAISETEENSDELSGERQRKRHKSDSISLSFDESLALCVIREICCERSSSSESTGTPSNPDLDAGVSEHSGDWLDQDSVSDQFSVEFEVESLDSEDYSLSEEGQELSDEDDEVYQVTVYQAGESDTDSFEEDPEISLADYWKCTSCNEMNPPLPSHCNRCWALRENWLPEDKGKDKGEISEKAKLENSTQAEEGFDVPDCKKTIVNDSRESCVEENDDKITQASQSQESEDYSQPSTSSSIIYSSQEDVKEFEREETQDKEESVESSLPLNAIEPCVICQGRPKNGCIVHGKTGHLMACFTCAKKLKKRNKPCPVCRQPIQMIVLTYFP
697 NFkB conf – PMA/ionomycin-induced NF-kB reporter inhibitors, 697 retest, confirmation, B-cell NF-kB inhibitor project, cell-based, luminescence, single concentration; shares compounds with 697 NFkB inh; 697 B-cell NF-kB luciferase, 16 h; inhibition, % at 4 µM; 2,000 compounds, 35% hits; AID 449746, 2010; in the data active = inhibition mostly above about 28%, no sharp cut-off; inactive = mostly below about 22%
Mdm2-MdmX conf – Mdm2-MdmX complex disruptors, retested hits, confirmation, luminescence, single concentration | 10,000 compounds, 55% hits | shares compounds with Mdm2-MdmX inh | inhibition, % at 8 µM | AID 489028, 2010 | Mdm2-MdmX binding, luminescent assay; in the data active = inhibition above about 40%
FLuc counter – full-length luciferase signal inhibition, confirmation, counter-screen for Mdm2/MdmX interaction inhibitor project, cell-based, single concentration, SaOS-2; shares compounds with Mdm2-MdmX inh; SaOS-2 full-length luciferase counterscreen, luminescence; inhibition, % at 8 µM; 6,200 compounds, 77% hits; AID 504607, 2011;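 active = mean inhibition at 8 µM reaching about 37%, which flags the compound as non-specific, limit read from the data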;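 note: p53-null SaOS-2 cells with luciferase driven by a doxycycline-inducible promoter; compound on cells about two nights before reading with doxycycline added after day one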
Gli antag conf – Gli-SUFU pathway antagonists, confirmation, single concentration, luciferase luminescence, Sufu-KO-LIGHT cells; shares compounds with Gli-Sufu antag; inhibition, % at 5 µM; 2,500 compounds, 40% hits; Gli luciferase reporter; AID 602428, 2012;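 active = mean inhibition at 5 µM reaching about 45%, limit read from the data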
Gli cytotox – cytotoxicity in Sufu-KO-LIGHT cells, confirmation, cytotoxicity control for Gli-SUFU antagonist project, cell-based, ATP luminescence, single concentration; 2,500 compounds, 32% hits; shares compounds with Gli-Sufu antag; cytotoxicity, % at 5 µM;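 active = mean cytotoxicity at 5 µM above about 25%, limit read from the data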;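 note: cells exposed to compound overnight for roughly 16 to 18 hours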
Wnt3a counter – Wnt3a reporter signal inhibition, confirmation, counter-screen for Gli-SUFU antagonist project, Wnt-LIGHT cells, luminescence, single concentration; AID 651995, 2013; Wnt3a-driven luciferase reporter; shares compounds with Gli-Sufu antag; 2,500 compounds, 20% hits; inhibition, % at 6.25 µM;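 active = mean inhibition above about 25%, limit read from the data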
Of the large screens only hits and unclear results are named; the others gave an inactive call (follow-up assays come after a bar, where shown).

CCCCc1ccc(NC(=O)c2ccc(NS(C)(=O)=O)cc2)cc1	none
CC1CCN(c2c(NCc3ccc(C(=O)N4c5ccccc5CC4C)cc3)c(=O)c2=O)CC1 (configuration not stated)	Gli-Sufu antag 57.4, 697 NFkB inh 43.4 | 697 NFkB conf 39.0 | Gli antag conf 56.9 | Gli cytotox inactive | Wnt3a counter inactive
Cc1nn2c(N3CCN(C4CCCC4)CC3)cc(C(C)(C)C)nc2c1-c1ccccc1	none
Cc1ccc(C(=O)Nc2sc3c(c2C#N)CCCCC3)cc1C	none
O=C(N/N=C/C(Br)=C\c1ccccc1)c1n[nH]c2c1CCC2	none | 697 NFkB conf inactive
Cc1ccc(Nc2nc(N/N=C\c3ccc4c(c3)OCO4)nc(N3CCOCC3)n2)cc1	Gli-Sufu antag 56.0, 697 NFkB inh 56.4, Mdm2-MdmX inh 64.8 | 697 NFkB conf 42.0 | Mdm2-MdmX conf 57.0 | FLuc counter 78.1 | Gli antag conf 49.5 | Gli cytotox 35.0 | Wnt3a counter inactive
COC(=O)c1sc(NC(=S)NC(=O)c2cccc(Br)c2)nc1C	none
O=C(Nc1cccc(S(=O)(=O)Nc2ccc(Cl)cc2)c1)c1ccc(Cl)nc1	Gli-Sufu antag 68.5, 697 NFkB inh 56.9, Beta apoptosis 78.7 | 697 NFkB conf 53.3 | Gli antag conf 64.1 | Gli cytotox 38.9 | Wnt3a counter inactive
CCOc1ccc(-c2nc(CSCC(=O)NCC3CCCO3)c(C)o2)cc1 (configuration not stated)	Gli-Sufu antag 88.7, 697 NFkB inh 87.9 | 697 NFkB conf inactive | Gli antag conf 88.5 | Gli cytotox inactive | Wnt3a counter inactive
CC(NC(=O)CCNC(=O)c1ccccc1Cl)C1CC2CCC1C2 (configuration not stated)	none | Gli antag conf inactive | Gli cytotox inactive | Wnt3a counter inactive
Oc1ccc(/C=N/Nc2nc(-c3cccnc3)nc3ccccc23)c(O)c1	none
O=C(Nc1cccc(-c2nc3cccnc3s2)c1)c1ccco1	none
Cc1ccc(N(Cc2ccccc2)C(=O)c2ccc(Cl)c(S(=O)(=O)N3CCOCC3)c2)cc1	none
CC(C)(C)C1CCc2c(sc(NC(=O)CSc3ncn[nH]3)c2C#N)C1 (configuration not stated)	none
COc1cccc(NC(=O)CSc2nnc(-c3cc(C)n(-c4ccccc4)c3C)o2)c1	697 NFkB inh 70.8, Mdm2-MdmX inh 81.7 | 697 NFkB conf inactive | Mdm2-MdmX conf 83.4 | FLuc counter 58.7 | Gli antag conf 69.1 | Gli cytotox inactive | Wnt3a counter 76.1
N=c1ccn(Cc2c(Cl)cccc2Cl)cc1	697 NFkB inh 47 | 697 NFkB conf 57
CC(C)(C)c1ccc(C(=O)NC(=S)Nc2ccc(N3CCOCC3)cc2)cc1	Gli-Sufu antag 59.7 | 697 NFkB conf inactive | Gli antag conf 51.8 | Gli cytotox inactive | Wnt3a counter inactive
COc1cc(/C=N/NC(=O)c2ccc(-n3cccc3)cc2)ccc1O	697 NFkB inh 43 | 697 NFkB conf inactive
CCOC(=O)C1CCN(c2ncnc3c2cnn3-c2ccc(OC)cc2)CC1	697 NFkB inh 47 | 697 NFkB conf 36
Nc1ccc(-c2cc3ccccc3oc2=O)cc1	Gli-Sufu antag 61.5, 697 NFkB inh 60.6, Mdm2-MdmX inh 52.4 (no result: Beta apoptosis) | 697 NFkB conf 48.2 | Mdm2-MdmX conf inactive | FLuc counter 45.3 | Gli antag conf 71.7 | Gli cytotox inactive | Wnt3a counter 103.0
CC(=O)Nc1ccc(S(=O)(=O)NCCSc2ccccn2)cc1	none (no result: Beta apoptosis)
c1ccc(CCNc2ncnc3ccccc23)cc1	Gli-Sufu antag 55.2, 697 NFkB inh 49.1, Beta apoptosis 100.1 | 697 NFkB conf 29.0 | Gli antag conf 57.6 | Gli cytotox 28.8 | Wnt3a counter inactive
CSc1ccc(C2NN=C(c3ccccc3)S2)cc1 (configuration not stated)	none | 697 NFkB conf inactive
O=C(CCCc1nc(-c2ccccc2Cl)no1)NC1CCCC1	Gli-Sufu antag 64.3, 697 NFkB inh 74.4 (no result: Beta apoptosis) | 697 NFkB conf 78.0 | Gli antag conf 57.2 | Gli cytotox inactive | Wnt3a counter 93.0
NC(=O)c1cc([N+](=O)[O-])ccc1NCc1ccc(O)cc1	697 NFkB inh 37 | 697 NFkB conf inactive
Cc1ccc(NC(=O)c2nnn(-c3ccc4c(c3)OCCO4)c2N)cc1	none
CSc1ccc(C(=O)C2CCCN(C(=O)CCc3c(C)nn(C)c3C)C2)cc1 (configuration not stated)	none
COc1ccc(/C=N/OCC(=O)NC(c2ccccc2)c2ccccc2)cc1OC	697 NFkB inh 68.4 | 697 NFkB conf 38.5 | Gli antag conf 53.4 | Gli cytotox 31.0 | Wnt3a counter 35.0
CC(C)CCNC(=O)CCCOc1cc(=O)n(C)c2ccccc12	697 NFkB inh 52 | 697 NFkB conf 55
